# Results published in the supplement of paper PMC10681739.
# Assays:
# [1] = molecular target: T1, ETS1 (UniProt P14921); test: ETS1 binding intensity (PBM fluorescence), ETS1 alone (arbitrary fluorescence units); higher = stronger binding; conditions: ETS1 concentration 1 nM; RUNX1 concentration 0 nM
# T1 sequence: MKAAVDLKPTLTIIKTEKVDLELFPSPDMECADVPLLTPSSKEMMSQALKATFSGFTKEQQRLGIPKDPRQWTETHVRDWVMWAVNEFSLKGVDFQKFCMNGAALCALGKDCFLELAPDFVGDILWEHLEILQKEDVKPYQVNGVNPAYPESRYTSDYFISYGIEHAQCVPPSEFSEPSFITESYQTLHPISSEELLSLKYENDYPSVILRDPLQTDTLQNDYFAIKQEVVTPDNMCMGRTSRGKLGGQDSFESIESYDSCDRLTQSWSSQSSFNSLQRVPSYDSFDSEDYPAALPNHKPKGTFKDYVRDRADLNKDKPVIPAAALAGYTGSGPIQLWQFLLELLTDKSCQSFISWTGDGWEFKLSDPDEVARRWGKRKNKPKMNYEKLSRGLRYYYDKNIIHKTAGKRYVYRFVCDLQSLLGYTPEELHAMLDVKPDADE
# [2] = molecular target: T1, ETS1; test: ETS1 binding intensity (PBM fluorescence) in presence of RUNX1, normalised to ETS1-only experiment (arbitrary fluorescence units); higher = stronger binding; conditions: ETS1 concentration 1 nM; RUNX1 concentration 25 nM
sequence,measurement,setting,value
CTCGGAGCGGAACTACTAGGGTGGTTTCTCCTGAGG,ETS1 binding intensity,[1],464
same,ETS1 binding intensity,[2],336
CCAGGGGCACACCGGAACCCACACCTGAAATCACAG,ETS1 binding intensity,[1],647
same,ETS1 binding intensity,[2],739
ACAGCATTTCCTGGTGGCCAGATATCTGAGGTTTCA,ETS1 binding intensity,[1],426
same,ETS1 binding intensity,[2],539
CCCTCTGAGACAGGATTTGCTTCCCACACAAGGCTA,ETS1 binding intensity,[1],495
same,ETS1 binding intensity,[2],629
GCCACACCCCCTTCCTGTTGTGTGTGGGGATTCATG,ETS1 binding intensity,[1],744
same,ETS1 binding intensity,[2],696
TGGGAAGGGTGAGGAGGAAGCGGTGGCCTTGCTCTG,ETS1 binding intensity,[1],604
same,ETS1 binding intensity,[2],604
TGAAGGGACGGAAGGGACAGAACTTGCGGGAGGCAC,ETS1 binding intensity,[1],497
same,ETS1 binding intensity,[2],416
TGGTGTGACCAGGATGTGAACCGCGGCAAGCTGCCT,ETS1 binding intensity,[1],995
same,ETS1 binding intensity,[2],992
GCGCGCTTCCGCCTTCATGCTAGCAACGCCCGCAGT,ETS1 binding intensity,[1],566
same,ETS1 binding intensity,[2],560
TCTCTCTACGGAAGCTGGTAGGGCTGTGGGTGCTTC,ETS1 binding intensity,[1],729
same,ETS1 binding intensity,[2],810
AGTACAAAGGGGAAATGTCTCTTGGTGGTTGATAAG,ETS1 binding intensity,[1],628
same,ETS1 binding intensity,[2],564
TTCTCTGATTTTCCTTCCGCTCCCACAGCCTCTCCC,ETS1 binding intensity,[1],697
same,ETS1 binding intensity,[2],612
GCCACGCAGTTCCCTTCCTGCGGCGTCCTCCACACC,ETS1 binding intensity,[1],561
same,ETS1 binding intensity,[2],421
CCTGAGCGCCCGGAAGGAAGGCTGTGGTAGGTTGTC,ETS1 binding intensity,[1],1270
same,ETS1 binding intensity,[2],1570
AATATAGGAAGTGTCAGCTAGGGAACTCAACCACAA,ETS1 binding intensity,[1],496
same,ETS1 binding intensity,[2],382
CCTCCTGGGAACTTCCTGCGGGGGCCGAAGCTGAAG,ETS1 binding intensity,[1],640
same,ETS1 binding intensity,[2],660
CTTGTTATCCTTCCGGAGGCGGTAACTCATGAGAGA,ETS1 binding intensity,[1],497
same,ETS1 binding intensity,[2],352
CTTCAAAGTCAGGAAACCGTTAAACCACACTGCATC,ETS1 binding intensity,[1],716
same,ETS1 binding intensity,[2],1910
AAAACCTTGTTGAAAGGATGTGGCTTAGCGAGAGGT,ETS1 binding intensity,[1],1140
same,ETS1 binding intensity,[2],1820
TCTACATCCTGCAGTTCTCCATTGTGGCCATTAGGT,ETS1 binding intensity,[1],443
same,ETS1 binding intensity,[2],319
TCAGGGTCAGCAGGAGGAAACCACGCACTACATGCT,ETS1 binding intensity,[1],437
same,ETS1 binding intensity,[2],451
GGCTTGATTGAACGAGGATGTGGTTCTTGGGTGGGA,ETS1 binding intensity,[1],686
same,ETS1 binding intensity,[2],1770
GGAGTGAGGAGGAAGCGGAGGCGAGACCGCGCTCAA,ETS1 binding intensity,[1],464
same,ETS1 binding intensity,[2],399
TTCTGGACATGCTTCCTGTGGCTTCTCTCCTGCGCT,ETS1 binding intensity,[1],845
same,ETS1 binding intensity,[2],598
CCGCCTCCGGAAGAATTCTCTGCGGGCATGTTGCTG,ETS1 binding intensity,[1],736
same,ETS1 binding intensity,[2],775
CTACATGTTTCACAGGAAGGTGGTCACCAGGAGGCA,ETS1 binding intensity,[1],782
same,ETS1 binding intensity,[2],821
GGAGCAGGAAGCGTCGCCGGGGGGCCCACAAGGGTA,ETS1 binding intensity,[1],528
same,ETS1 binding intensity,[2],614
TTTTCCGACGGAAGCCTTACTGCCGCAAACGTCACT,ETS1 binding intensity,[1],556
same,ETS1 binding intensity,[2],503
GCATTTCTCAGAAAAGGAAGCGGTTGTGCCGGGAGG,ETS1 binding intensity,[1],1530
same,ETS1 binding intensity,[2],2100
AAGATGCCCCCTTCCGCTGGAAAGCGGTAATGCCCA,ETS1 binding intensity,[1],724
same,ETS1 binding intensity,[2],705
CTGGCAGGCCTCACTTCCTCACCACATGGCCCTCCC,ETS1 binding intensity,[1],543
same,ETS1 binding intensity,[2],640
GCGCCCCGTCCTTCCGCAGCCCAACCGCCTCTTCCC,ETS1 binding intensity,[1],476
same,ETS1 binding intensity,[2],383
CGTTTCCTGTGGCTGCAGCTCTCCCCACCCACACAC,ETS1 binding intensity,[1],829
same,ETS1 binding intensity,[2],781
GCAAACGGAAGAGAGGAACGAAGGCCGCAGAGCTTG,ETS1 binding intensity,[1],486
same,ETS1 binding intensity,[2],481
TGTGCTTTGTAGTGAGGATGTGGGTGCCTGCCTCAC,ETS1 binding intensity,[1],797
same,ETS1 binding intensity,[2],1010
ATAGTCACCGTTCCGGCCCTCCTCCACCGCACTTCT,ETS1 binding intensity,[1],445
same,ETS1 binding intensity,[2],578
CTCAGAGGCACCAAGGGAAGTGGTTAAAACAGAAAG,ETS1 binding intensity,[1],677
same,ETS1 binding intensity,[2],1790
ACGTCTTTATTTATCCTGTGGCTTCCCGACCCCCAC,ETS1 binding intensity,[1],537
same,ETS1 binding intensity,[2],576
AGGTCTCCGGAAGTGGGTCTGCGGCGCGCGGGATGC,ETS1 binding intensity,[1],6040
same,ETS1 binding intensity,[2],8540
TAACGCGAGAACTTCCTGCGGGCCACGCCCTCTTTC,ETS1 binding intensity,[1],571
same,ETS1 binding intensity,[2],462
CTCTTCCAGGAAGCCTTCCCTGACCACTGCTTGCTC,ETS1 binding intensity,[1],396
same,ETS1 binding intensity,[2],505
CTTGCTCCCCACTTCCTACCACATTCAATGCCCGGA,ETS1 binding intensity,[1],523
same,ETS1 binding intensity,[2],558
TATGACCAGGGGAGGGAAGTGACCACAGCATATCAC,ETS1 binding intensity,[1],466
same,ETS1 binding intensity,[2],823
TGCACTCCACTTCCCCTCGCCCGCAGTGAGCAGTCA,ETS1 binding intensity,[1],426
same,ETS1 binding intensity,[2],450
TTGCTAGAGGAAGCGCTGCCCCGGCAGCCGCAGCCA,ETS1 binding intensity,[1],524
same,ETS1 binding intensity,[2],596
TTGTCACGTCCGGCACGCCGCGAACCGCAAGGAACC,ETS1 binding intensity,[1],571
same,ETS1 binding intensity,[2],1800
GAGGAAAAAGGAAACAGAAACTCCGCAACTTGCGCC,ETS1 binding intensity,[1],503
same,ETS1 binding intensity,[2],411
GCAGGAAACGCTTTCTTAACACTATGTGGGTGAGGT,ETS1 binding intensity,[1],763
same,ETS1 binding intensity,[2],691
CAACTCACATCCTCTGGCAACAACCACTAATCCACT,ETS1 binding intensity,[1],460
same,ETS1 binding intensity,[2],525
